# Data taken from PubChem BioAssay.
# Calls of active or inactive are those of the source.
# Assays:
# [1] = test system: Plasmodium falciparum Sir2 (PF13_0152, Sir2A); assay: Plasmodium falciparum Sir2A binding compounds – biochemical, small-molecule microarray, 635 nm fluorescence, primary screen (AID 1098); conditions: fluorescence 635 nm, higher = more signal;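 further: score merges spot fluorescence intensity with its signal-to-noise ratio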
# [2] = probe aDKK1 binding to arrayed compounds – biochemical, biotinylated probe, 635/667 nm fluorescence, primary screen (AID 1099); conditions: small-molecule microarray, higher = more signal;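 further: score merges 667nm spot fluorescence with signal to noise across triplicate slides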
# [3] = probe aCHRDL2 binding to arrayed compounds – biochemical, biotinylated probe, 635/667 nm fluorescence, primary screen (AID 1100); conditions: small-molecule microarray, higher = more signal
# [4] = change in splice reporter luminescence, either direction, cell-based, HEK293, spliceosome inhibition project, primary screen (AID 1101); conditions: HEK293 splicing luciferase reporter, 24 h, higher = more signal, called active from +8 up or from −8 down;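 further: HEK293 cells carrying a splicing-competent luciferase reporter gene; test concentration not given here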
# [5] = molecular target: Fibroblast growth factor 10 (Homo sapiens) (UniProt O15520); assay: compounds binding fibroblast growth factor 10 – biochemical, small-molecule microarray, 635 nm fluorescence, primary screen (AID 1102); conditions: FGF10 binding, fluorescence 635 nm, higher = more signal
# Fibroblast growth factor 10 (Homo sapiens), sequence (O15520 whole entry, looked up): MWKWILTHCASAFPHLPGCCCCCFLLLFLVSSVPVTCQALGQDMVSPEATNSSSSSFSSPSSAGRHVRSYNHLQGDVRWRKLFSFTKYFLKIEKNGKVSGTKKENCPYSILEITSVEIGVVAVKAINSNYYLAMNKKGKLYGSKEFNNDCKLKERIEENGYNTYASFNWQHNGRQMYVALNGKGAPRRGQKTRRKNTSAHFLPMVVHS
# [6] = test system: glycogen synthase kinase-3 (GSK3A per assay name; protocol says GSK3B); assay: compounds binding glycogen synthase kinase-3 – biochemical, small-molecule microarray, 635 nm fluorescence, GSK3A, primary screen (AID 1103); conditions: fluorescence 635 nm, higher = more signal; further: the record names both GSK3A and GSK3B
# [7] = molecular target: Epidermal growth factor receptor (Homo sapiens) (UniProt P00533); assay: compounds binding epidermal growth factor receptor – biochemical, small-molecule microarray, 635 nm fluorescence, primary screen (AID 1104); conditions: EGFR binding, higher = more signal;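 further: score merges 667 nm emission intensity with spot signal to noise over triplicate slides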
# Epidermal growth factor receptor (Homo sapiens), sequence (P00533 whole entry, looked up): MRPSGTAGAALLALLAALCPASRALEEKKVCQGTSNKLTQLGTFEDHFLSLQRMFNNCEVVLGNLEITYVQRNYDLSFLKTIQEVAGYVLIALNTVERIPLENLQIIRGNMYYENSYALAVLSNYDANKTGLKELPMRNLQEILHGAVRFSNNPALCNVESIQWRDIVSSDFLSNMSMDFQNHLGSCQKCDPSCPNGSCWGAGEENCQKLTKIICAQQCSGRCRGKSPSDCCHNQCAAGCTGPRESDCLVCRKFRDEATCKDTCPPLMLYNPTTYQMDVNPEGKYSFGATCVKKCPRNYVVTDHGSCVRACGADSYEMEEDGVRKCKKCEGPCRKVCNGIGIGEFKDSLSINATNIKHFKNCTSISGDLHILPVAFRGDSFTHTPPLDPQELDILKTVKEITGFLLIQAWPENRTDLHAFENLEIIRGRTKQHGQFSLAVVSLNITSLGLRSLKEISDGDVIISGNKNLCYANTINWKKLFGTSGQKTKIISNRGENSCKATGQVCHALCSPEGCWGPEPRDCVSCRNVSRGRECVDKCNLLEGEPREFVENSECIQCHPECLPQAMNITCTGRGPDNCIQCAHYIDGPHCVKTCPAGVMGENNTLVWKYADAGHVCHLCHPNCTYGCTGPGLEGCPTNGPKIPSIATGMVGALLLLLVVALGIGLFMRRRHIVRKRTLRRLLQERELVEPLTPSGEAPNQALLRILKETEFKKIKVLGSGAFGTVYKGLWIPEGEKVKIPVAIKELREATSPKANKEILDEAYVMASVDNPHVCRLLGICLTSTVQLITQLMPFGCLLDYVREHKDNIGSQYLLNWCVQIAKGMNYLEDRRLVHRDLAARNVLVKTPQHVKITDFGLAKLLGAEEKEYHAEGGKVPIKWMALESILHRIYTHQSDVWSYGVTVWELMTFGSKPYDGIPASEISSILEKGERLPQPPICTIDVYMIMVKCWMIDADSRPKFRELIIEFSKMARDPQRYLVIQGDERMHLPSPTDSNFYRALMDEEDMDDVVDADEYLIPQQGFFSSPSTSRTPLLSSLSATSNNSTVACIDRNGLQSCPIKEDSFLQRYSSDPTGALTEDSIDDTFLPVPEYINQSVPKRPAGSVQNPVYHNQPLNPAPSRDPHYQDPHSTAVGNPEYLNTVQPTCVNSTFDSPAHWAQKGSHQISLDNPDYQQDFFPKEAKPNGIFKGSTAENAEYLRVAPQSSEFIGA
# [8] = molecular target: Follistatin-related protein 3 (Homo sapiens) (UniProt O95633); assay: compounds binding follistatin-related protein 3 – biochemical, small-molecule microarray, 635 nm fluorescence, primary screen (AID 1105); conditions: FSTL3 binding, higher = more signal;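 further: score merges emission near 667 nm and signal to noise per printed spot across three slides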
# Follistatin-related protein 3 (Homo sapiens), sequence (O95633 whole entry, looked up): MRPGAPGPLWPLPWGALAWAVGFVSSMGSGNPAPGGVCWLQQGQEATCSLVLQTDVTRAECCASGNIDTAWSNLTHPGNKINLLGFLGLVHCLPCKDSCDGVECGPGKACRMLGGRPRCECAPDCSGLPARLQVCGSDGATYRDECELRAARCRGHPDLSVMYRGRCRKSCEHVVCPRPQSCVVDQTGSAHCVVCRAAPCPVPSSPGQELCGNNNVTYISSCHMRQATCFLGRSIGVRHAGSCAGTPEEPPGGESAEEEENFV
# [9] = molecular target: Dickkopf-related protein 1 (Homo sapiens) (UniProt O94907); assay: small molecules binding DKK1 protein – biochemical, small-molecule microarray, 635 nm fluorescence scan, primary screen (AID 1106); conditions: higher = more signal;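 further: score merges emission near 667 nm with signal to noise over three replicate slides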
# Dickkopf-related protein 1 (Homo sapiens), sequence (O94907 whole entry, looked up): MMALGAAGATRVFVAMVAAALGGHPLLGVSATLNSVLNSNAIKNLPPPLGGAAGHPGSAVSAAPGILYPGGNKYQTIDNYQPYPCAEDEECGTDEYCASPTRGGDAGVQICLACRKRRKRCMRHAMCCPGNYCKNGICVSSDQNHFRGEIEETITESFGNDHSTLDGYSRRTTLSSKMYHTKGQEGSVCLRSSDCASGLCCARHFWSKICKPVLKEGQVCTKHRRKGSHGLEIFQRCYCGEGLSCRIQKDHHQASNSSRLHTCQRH
# [10] = test system: Inhibin beta A chain (activin A); assay: small molecules binding activin A – biochemical, small-molecule microarray, 635 nm fluorescence scan, primary screen (AID 1107); conditions: INHBA, higher = more signal;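 further: mouse activin A protein probed at 4.33 µg/mL on printed slides; score merges bound-protein fluorescence near 667 nm with spot signal-to-noise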
# [11] = test system: Human papillomavirus type 1a protein E7 (residues 44-93); assay: small molecules binding HPV E7 44-93 – biochemical, small-molecule microarray, residues 44-93, 635 nm fluorescence, primary screen (AID 1108); conditions: fluorescence 635 nm, higher = more signal;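 further: E7 fragment applied at 1 µg/mL in TBST for 1 h at 4 C; score combines spot fluorescence with its signal to noise ratio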
# [12] = hepatitis C replication reporter changes, two-sided – Huh7 cells, luciferase reporter, HCV replication inhibitor project, primary screen (AID 1109); conditions: Huh7 HCV replicon luciferase reporter, 48 h; higher = more signal;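 further: huh7 hepatoma cells harbouring a luciferase neomycin HCV replicon reporter; luciferase luminescence as measure of HCV replicon replication; test concentration not given here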
# [13] = molecular target: Left-right determination factor 2 (Homo sapiens) (UniProt O00292); assay: small molecules binding LEFTY2 protein – biochemical, small-molecule microarray, 635 nm fluorescence scan, primary screen (AID 1110); conditions: higher = more signal
# Left-right determination factor 2 (Homo sapiens), sequence (O00292 whole entry, looked up): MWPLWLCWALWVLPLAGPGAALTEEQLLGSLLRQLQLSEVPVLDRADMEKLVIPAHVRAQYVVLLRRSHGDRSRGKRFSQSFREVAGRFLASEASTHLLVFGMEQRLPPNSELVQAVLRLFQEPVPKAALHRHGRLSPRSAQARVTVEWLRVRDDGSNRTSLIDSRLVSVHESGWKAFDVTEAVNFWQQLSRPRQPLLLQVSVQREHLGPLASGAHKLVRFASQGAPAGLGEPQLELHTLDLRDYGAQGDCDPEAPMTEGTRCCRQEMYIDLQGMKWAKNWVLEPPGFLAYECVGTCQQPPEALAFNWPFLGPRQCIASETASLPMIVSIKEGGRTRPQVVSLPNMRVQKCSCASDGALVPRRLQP
# [14] = molecular target: Calmodulin-1 (Homo sapiens) (UniProt P0DP23); assay: small molecules binding calmodulin-1 with EGTA – biochemical, small-molecule microarray, Cy5-labelled CALM1, profiling panel (AID 1111); conditions: Cy5-CALM1 binding fluorescence, higher = more signal;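 further: labelled calmodulin applied in Tris saline Tween buffer holding calcium plus EGTA and DTT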
# [15] = molecular target: Calmodulin-1 (Homo sapiens) (UniProt P0DP23); assay: small molecules binding Ca-loaded calmodulin-1 – biochemical, small-molecule microarray, Cy5-labelled CALM1, plus calcium, artefact control for SMM control-protein annotation, profiling panel (AID 1112); conditions: Cy5-CALM1 binding fluorescence, higher = more signal;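 further: score merges spot fluorescence with signal to noise from triplicate slides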
# [16] = probe aWnt5a binding to arrayed compounds – biochemical, biotinylated probe, 635/667 nm fluorescence, primary screen (AID 1113); conditions: small-molecule microarray, higher = more signal;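 further: score merges 667 nm fluorescence intensity with signal-to-noise per printed feature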
# [17] = probe aShh binding to arrayed compounds – biochemical, biotinylated probe, 635/667 nm fluorescence, primary screen (AID 1114); conditions: small-molecule microarray, higher = more signal;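 further: probe is biotin-labelled aShh protein from a stem cell growth factor screen; measures binding of labelled protein to compounds printed on the slide; score merges feature fluorescence at 667 nm with signal-to-noise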
# [18] = probe aNog binding to arrayed compounds – biochemical, biotinylated probe, 635/667 nm fluorescence, primary screen (AID 1115); conditions: small-molecule microarray, higher = more signal;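 further: probe is biotinylated aNog protein used at 0.15 µg/mL for 1 h at 4 C; z-score combines 667 nm fluorescence of each spot with its signal to noise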
# [19] = molecular target: Torsin-1A-interacting protein 1 (Homo sapiens) (UniProt Q5JTV8); assay: compound microarray binding of lysate hLAP1 – cell lysate, small-molecule microarray, COS7 lysate, 635/667 nm fluorescence, primary screen (AID 1116); conditions: 635 nm fluorescence, higher = more signal
# Torsin-1A-interacting protein 1 (Homo sapiens), sequence (Q5JTV8 whole entry, looked up): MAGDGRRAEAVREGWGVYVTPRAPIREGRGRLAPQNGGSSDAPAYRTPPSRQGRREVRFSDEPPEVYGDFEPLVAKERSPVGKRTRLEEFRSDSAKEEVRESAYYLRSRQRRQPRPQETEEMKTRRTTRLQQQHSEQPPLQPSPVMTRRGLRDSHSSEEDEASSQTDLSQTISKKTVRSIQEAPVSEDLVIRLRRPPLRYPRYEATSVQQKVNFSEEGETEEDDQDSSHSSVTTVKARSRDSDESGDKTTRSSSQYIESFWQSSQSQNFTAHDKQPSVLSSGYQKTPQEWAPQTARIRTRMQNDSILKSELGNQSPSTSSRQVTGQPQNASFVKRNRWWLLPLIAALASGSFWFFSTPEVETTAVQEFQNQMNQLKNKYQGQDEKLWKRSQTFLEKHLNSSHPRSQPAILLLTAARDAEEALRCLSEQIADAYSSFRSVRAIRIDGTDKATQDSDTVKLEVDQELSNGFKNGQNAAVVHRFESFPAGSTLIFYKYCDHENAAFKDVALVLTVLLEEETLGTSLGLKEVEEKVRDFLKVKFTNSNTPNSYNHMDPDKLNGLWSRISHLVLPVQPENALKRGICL
# [20] = molecular target: Alpha-bungarotoxin (Bungarus multicinctus) (UniProt P60615); assay: compounds binding labelled alpha-BTX control protein – biochemical, small-molecule microarray, Alexa647 label, 635/667 nm fluorescence, artefact control for SMM control protein annotation, profiling panel (AID 1117); conditions: alpha-BTX-A647 binding fluorescence, higher = more signal
# Alpha-bungarotoxin (Bungarus multicinctus), sequence (P60615 whole entry, looked up): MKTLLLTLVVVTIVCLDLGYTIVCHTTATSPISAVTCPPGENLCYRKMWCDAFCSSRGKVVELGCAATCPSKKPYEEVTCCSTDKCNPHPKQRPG
SMILES,composite z-score [1],composite z-score [2],composite z-score [3],z-score [4],composite z-score [5],composite z-score [6],composite z-score [7],composite z-score [8],composite z-score [9],composite z-score [10],composite z-score [11],z-score [12],composite z-score [13],composite z-score [14],composite z-score [15],composite z-score [16],composite z-score [17],composite z-score [18],composite z-score [19],composite z-score [20]
CC(CO)N1C(=O)[C@@H]2C3C(=O)OCCC/C=C\[C@H]3OC23C=CCN(Cc2ccccc2)C(=O)[C@@H]13 (stereo not given in full),0.608,-0.206,0.0202,-0.992 (inactive),-0.559,-0.236,-0.794,-0.639,-0.386,1.21,-0.412,-0.159,-0.784,-0.182,-0.292,-0.176,-0.0769,-0.036,-0.307,-1.53
CC(C)C(=C=CC[C@@H](O)c1ccc(CO)o1)CCO,1.78,-0.2,-0.479,-0.493 (inactive),0.9,0.367,-0.171,0.197,0.39,1.08,0.185,-0.744,0.0308,-0.108,-0.13,-0.178,-0.123,0.0954,0.42,0.205
NCCCCCCNC(=O)[C@@H]1C[C@@H]2C(=O)N[C@@H](Cc3ccccc3)C(=O)N2[C@@H]1c1ccc(O)cc1,0.791,0.678,0.709,-0.573 (inactive),0.25,0.717,0.0626,0.367,0.627,1.15,1.12,0.355,0.093,2,1.32,-0.11,0.318,0.075,0.526,1.3
CC(C)(C)OC(=O)CC[C@@]12N=C(c3ccc(OCCCO)cc3)O[C@@H]1c1ccccc1CN(Cc1ccccc1)C2=O,1.39,0.578,0.505,-0.0992 (inactive),1.14,1.19,0.12,0.459,0.388,0.682,0.33,-2.92,-0.152,0.927,0.368,-0.0981,1.23,0.36,0.886,0.941
COc1ccc([Si](C)(C)[C@H]2[C@H](CC(=O)N(CCO)Cc3ccccc3)O[C@@]3(C(=O)N(Cc4cccc(N5C(=O)COc6ccccc65)c4)c4ccccc43)[C@@H]2C)cc1,1.29,-0.209,0.202,-2.08 (inactive),0.963,0.183,0.456,0.628,0.506,0.702,-0.591,-3.88,0.962,-0.13,-0.408,-0.203,0.564,0.389,0.836,1.57
CC1CC/C=C\[C@H]2OC34C=CCN(C(C)C)C(=O)[C@H]3N(C(CO)C(C)C)C(=O)[C@@H]4C2C(=O)O1 (stereo not given in full),-0.144,0.0383,0.228,-0.0607 (inactive),-0.505,-0.95,-0.818,-0.253,-0.429,0.64,-1.48,-0.403,-0.944,-1,-0.339,-0.202,-0.0626,-0.178,0.193,-2.8
CCCCC(=C=CC[C@H](O)c1cccc(OCCO)c1)CCO,0.674,-0.0104,0.287,-0.261 (inactive),0.0392,-0.558,-0.932,-0.764,-0.263,1.07,-0.397,-1.21,-0.497,-0.357,-0.0182,-0.0462,0.0639,0.0511,0.338,0.629
O=C1O[C@@H](c2ccccc2)[C@@H](c2ccccc2)N2[C@@H](c3ccc(OCCO)cc3)[C@]3(C(=O)Nc4ccc(C#CC5(O)CCCCCC5)cc43)[C@@H](C(=O)NC[C@H](O)c3ccccc3)[C@H]12,1.37,0.914,0.864,-0.828 (inactive),1.15,1.17,0.244,1.25,0.382,0.42,1.24,-2.06,0.497,1.97,0.638,-0.0877,0.172,1.21,1.94,2.42
CCCCC(=C=CC[C@@H](O)c1ccc(OCCO)cc1)C[C@@H](O)c1cc(Cl)cc(Cl)c1O,0.157,0.279,0.577,-2 (inactive),0.697,-0.167,-0.723,-0.0492,-0.344,0.588,-0.258,-1.99,-0.0836,0.863,0.83,-0.124,-0.221,0.342,0.497,0.166
COc1ccc(C#Cc2ccc3c(c2)[C@]2(C(=O)N3)[C@H](c3ccc(O)cc3)N3[C@H](c4ccccc4)[C@H](c4ccccc4)OC(=O)[C@H]3[C@@H]2C(=O)N2CCN(c3ncccn3)CC2)cc1,0.595,0.762,0.657,-0.835 (inactive),0.388,0.424,0.0077,0.219,-0.0775,0.0381,0.778,-1.15,-0.0042,1.95,0.707,0.0236,0.842,0.353,1.28,1.75
COC(=O)C(CC#Cc1ccc2c(c1)[C@]1(C(=O)N2)[C@H](C(N)=O)[C@H]2C(=O)O[C@H](c3ccccc3)[C@H](c3ccccc3)N2[C@@H]1c1ccc(O)cc1)C(=O)OC,1.12,-0.608,-0.0947,0.0733 (inactive),-0.519,-1.15,-1.1,-1.28,-0.591,-1.15,-1.74,-0.152,-1.19,-0.351,0.221,-0.359,0.373,-0.446,0.659,-0.243
COCCOC(=O)N1C(=O)[C@@]2(c3cc(C#CC4(O)CCCCCC4)ccc31)[C@H](c1ccccc1OCCO)N1[C@H](c3ccccc3)[C@H](c3ccccc3)OC(=O)[C@H]1[C@@H]2C(=O)Nc1nc2ccccc2s1,0.81,0.55,0.65,-0.318 (inactive),0.989,1.23,0.45,1.07,0.816,0.995,0.425,-1.51,0.636,1.59,0.941,0.0317,0.275,0.182,1.46,2.25
CC(C)(C)OC(=O)CC[C@]1(C(=O)NCc2ccccc2)COC(c2ccc(OCCCO)cc2)=N1,1.31,1.07,1.21,-0.264 (inactive),0.361,0.319,-0.716,-0.334,-1.17,0.469,0.326,-0.605,-0.632,0.98,1.11,-0.001,-0.138,1.31,2.07,2.47
C=CC[C@@H](OC(=O)Nc1ccc(SC)cc1)c1ccc(OCCO)cc1,1.28,0.271,1.29,-1.83 (inactive),0.0292,-0.381,-1.4,-0.805,-1.42,-0.148,-0.318,2.1,-0.952,-0.0326,0.835,-0.208,0.358,0.133,1.01,-0.68
CCCCCN1CC=CC23O[C@@H]4/C=C\CCC(C)OC(=O)C4[C@H]2C(=O)N(CCCO)[C@@H]3C1=O (stereo not given in full),0.936,-0.212,0.183,-0.246 (inactive),-0.753,-0.723,-1.36,-1.24,-0.543,0.797,-0.93,-0.333,-1.15,-1.35,0.0216,-0.194,-0.2,-0.0511,1.99,2.69
CCOC(=O)C[C@H]1[C@H](OC(=O)Cc2ccc3c(c2)OCO3)[C@@H](NC(=O)c2ccc3ccccc3c2)c2cc(OCCCO)ccc2N1C(=O)c1ccc2ccccc2n1,0.114,-0.0522,-0.0322,-3.47 (inactive),0.18,0.0646,0.118,0.161,0.121,0.0739,-0.13,-1.43,0.0822,1.05,0.691,-0.124,-0.0769,-0.171,1.15,1.15
